Data reported in article PMC4336329 (PLoS ONE, 2015).
Out of some 310,000 compounds screened, about 14,000 (4.5%) showed an effect of 50% or more. The effect is printed as a negative number. Many of the other results were omitted from the sample, so strong results are more common in it than they were.

biological target: human ether-à-go-go-related gene (hERG) potassium channel (human, UniProt Q12809); test: primary screen, population patch clamp on CHO cells stably expressing hERG; higher = less effect of the substance
Sequence (Q12809 whole entry, looked up): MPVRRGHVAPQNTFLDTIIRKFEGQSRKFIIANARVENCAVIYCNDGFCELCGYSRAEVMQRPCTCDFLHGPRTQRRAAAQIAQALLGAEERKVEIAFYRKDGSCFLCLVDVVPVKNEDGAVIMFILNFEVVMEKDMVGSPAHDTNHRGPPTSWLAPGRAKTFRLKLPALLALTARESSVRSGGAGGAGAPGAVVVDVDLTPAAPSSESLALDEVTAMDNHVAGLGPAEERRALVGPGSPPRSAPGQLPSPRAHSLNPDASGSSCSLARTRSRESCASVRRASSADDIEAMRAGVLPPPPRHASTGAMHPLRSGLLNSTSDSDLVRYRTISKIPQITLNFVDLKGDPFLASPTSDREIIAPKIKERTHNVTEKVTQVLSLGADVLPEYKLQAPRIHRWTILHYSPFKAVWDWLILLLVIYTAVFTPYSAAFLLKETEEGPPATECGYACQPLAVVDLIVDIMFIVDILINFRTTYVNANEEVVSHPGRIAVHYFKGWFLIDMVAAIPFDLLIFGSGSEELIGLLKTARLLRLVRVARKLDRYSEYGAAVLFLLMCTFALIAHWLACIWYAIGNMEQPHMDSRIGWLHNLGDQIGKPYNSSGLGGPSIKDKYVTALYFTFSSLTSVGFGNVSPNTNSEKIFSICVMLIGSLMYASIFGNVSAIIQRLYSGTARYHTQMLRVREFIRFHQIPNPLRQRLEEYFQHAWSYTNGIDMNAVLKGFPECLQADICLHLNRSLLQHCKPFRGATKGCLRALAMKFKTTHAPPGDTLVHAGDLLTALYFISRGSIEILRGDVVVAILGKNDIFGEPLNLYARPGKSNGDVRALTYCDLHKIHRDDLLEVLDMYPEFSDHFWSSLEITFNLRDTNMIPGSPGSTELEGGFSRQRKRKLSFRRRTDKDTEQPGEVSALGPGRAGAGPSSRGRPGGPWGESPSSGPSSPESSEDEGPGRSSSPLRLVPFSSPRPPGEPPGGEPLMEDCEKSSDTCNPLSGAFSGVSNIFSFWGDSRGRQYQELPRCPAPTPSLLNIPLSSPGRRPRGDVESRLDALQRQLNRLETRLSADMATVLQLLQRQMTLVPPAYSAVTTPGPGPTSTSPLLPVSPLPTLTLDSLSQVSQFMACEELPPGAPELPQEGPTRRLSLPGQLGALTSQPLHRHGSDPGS
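Note: peak tail current of the secondary pulse compared with the same well before compound.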

SMILES	hERG current change (%, negative = inhibition) at 10uM
CCOC(=O)N1CCN(S(=O)(=O)c2ccc(C)cc2)CC1	17.9%
COc1ccc(CNCc2cc(C)c(OC)cc2C)c(OC)c1.O=C(O)C(=O)O	-54.9%
CC1CCCCN1CCNC(=O)C1CC(=O)N(c2ccc(F)c(Cl)c2)C1 (stereo not shown)	-56.9%
COc1ccc(NC(=O)c2c(NC(=O)CNCc3ccco3)sc3c2CCC3)cc1	17.8%
CCNc1nc(=S)nc(NC(C)C)[nH]1	29.6%
COc1ccc(S(=O)(=O)c2cnc3ccc(OC)cc3c2N2CCC3(CC2)OCCO3)cc1	-28.5%
COCCN1CCN(C(=O)C2CCC(=O)N(Cc3ccccc3OC)C2)CC1 (stereo not shown)	8.85%
COc1ccccc1OCc1cc(C(=O)NCc2ccc(N3CCCC3=O)cc2)no1	13.4%
Cl.O=[N+]([O-])c1ccccc1/C=N/NC1=NCCCCC1	-39.3%
COc1ccc(CC(=O)Nc2cc(C)ccn2)cc1	6.87%
CCCCC(c1nnnn1C1CCCC1)N1CCN(C2CCCC2)CC1.Cl (stereo not shown)	-85.6%
CCCN1CCC(=O)N(CCSc2ccccc2)CC1	-15.1%
OC(CN1CCOCC1)c1ccc(F)cc1 (stereo not shown)	12.6%
CN(C)CCCN(C(=O)C1COc2ccccc2O1)c1nc2cc3c(cc2s1)OCO3.Cl (stereo not shown)	-64.4%
O=C(Nc1ccc(Br)cc1)c1cnccn1	-2.9%
O=C(O)c1ccc(N2C(=O)CC(SC(=NCc3ccc4c(c3)OCO4)Nc3ccccc3)C2=O)cc1 (stereo not shown)	13.9%
Cc1ccc(C(=O)N2CCN(c3ccc([N+](=O)[O-])c(NCc4ccco4)c3)CC2)cc1	-50.5%
COC(=O)CCCC1=CC2=CC(=O)C(C)(OC(=O)c3cccs3)C(=O)C2=CN1CCCCO (stereo not shown)	3.74%
CN1C(=O)C(CC(=O)O)S/C1=N\N=C\c1ccc(O)cc1O (stereo not shown)	6.03%
O=C(Nc1ccc(N2CCN(C(=O)c3ccco3)CC2)c(Cl)c1)c1c(F)c(F)c(F)c(F)c1F	-32.1%
O=C(O)c1ccc(NC(=O)c2cccs2)cc1	10.1%
CCOC(=O)CNC(=O)c1nn(-c2cccc(OC)c2)c(=O)c2ccccc12	-22.9%

SMILES	hERG current change (%, negative = inhibition) at 10uM
CCC(C)(C)C1CCc2[nH]nc(C(=O)NC(C)C)c2C1 (stereo not shown)	12.7%
O=C(COC(=O)c1cc(NS(=O)(=O)c2cccs2)ccc1O)Nc1ccc(F)c(F)c1F	4.87%
COc1ccc(C2=Nn3c(nnc3-c3ccco3)SC2)cc1	-63.6%
CCCOc1ccc(C2c3c(oc4cc(C)c(C)cc4c3=O)C(=O)N2CCCN(C)C)cc1OCC (stereo not shown)	7.65%
CC(C)C[C@H](NC(=O)c1[nH]cnc1C(=O)N[C@@H](C)c1ccccc1)C(=O)OC(C)(C)C	12.5%
CC(C)(C)OC(=O)N1CCC(c2c(C(=O)NCC3CCN(C4CCCC4)C3)cnn2-c2ccccc2)CC1 (stereo not shown)	-35.8%
CCc1ccc(-c2cc(C)no2)cc1S(=O)(=O)N1CCC(C)CC1	-15.8%
CC(=O)N(CN1C(=O)CCC1=O)c1cccc(Cl)c1	-17%
CCCn1cc(CN2CCC(C(=O)Nc3cccc(-c4cscn4)c3)CC2)c(C)n1	-45.3%
Cc1cc(CN(C)C(=O)C2CCC(=O)N(CCc3cccc(F)c3)C2)on1 (stereo not shown)	9.94%
Cc1cccc(NCc2ccccc2)c1	5.29%
Cc1cccc(OCC(=O)N2CCC3(CC2)CC(=O)c2ccccc2O3)c1	-54.7%
O=S(=O)(Nc1nc(-c2ccccc2)cs1)c1cc(Cl)ccc1Cl	18.3%
Clc1ccc(SCCN2CCNCC2)cc1.O=C(O)C(=O)O	-5.25%
COc1cccc(-c2nc(C#N)c(N3CCN(C(=O)c4ccco4)CC3)o2)c1	-35.1%
Cc1cc(C)c2oc(C(=O)N3CCN(Cc4ccccc4)CC3)cc(=O)c2c1	-42.9%
COc1cccc(CSc2nnnn2-c2ccc(O)cc2)c1	-18.5%
O=C(Cc1ccc(Cl)c(Cl)c1)Nc1cccc2ncccc12	20.2%
O=C(Nc1c(C(=O)N2CCN(c3ccccn3)CC2)oc2ccccc12)c1ccc([N+](=O)[O-])cc1	-51%
CCOC(=O)N1CCN(C(=O)C2CCCN(c3ncnc4c3nc3n4CCCCC3)C2)CC1 (stereo not shown)	-22.9%
C[C@H](NC(=O)N1CCn2c1nc1ccccc12)C(=O)NCc1ccco1	-10.6%
Nc1[nH]n2c(=O)c3c(nc2c1N=Nc1ccccc1)CCCC3	-54.3%

SMILES	hERG current change (%, negative = inhibition) at 10uM
CCn1ncc(CN2CCN(Cc3ccc(OC)c(C)c3C)C(CCO)C2)c1C (stereo not shown)	-19.9%
COc1cc(NC(=O)CN2CCN(c3ccccc3F)CC2)c(C)cc1[N+](=O)[O-]	28.2%
Nc1nc(SCC(=O)NCCCN2CCOCC2)nc2sc3c(c12)CCC3	-9.2%
CCOC(=O)c1cnn(-c2ccc(C)cc2)c1N	-1.1%
Cc1ccc2c(c1)N(C)/C(=C/c1cccc[n+]1CCO)S2.[I-]	-9.09%
COc1ccc(C(NC(=O)C2C3C=CC(C3)C2C(=O)O)c2ccccc2)cc1 (stereo not shown)	-4.58%
COc1ccc(S(=O)(=O)N(CCCN2CCCC2=O)Cc2cc3c(C)ccc(C)c3[nH]c2=O)cc1	-36.1%
Cc1nc(SCC(=O)c2c(N)n(C3CC3)c(=O)[nH]c2=O)[nH]c(=O)c1CCO	17%
CCCCNS(=O)(=O)c1ccc2nc(-c3cccnc3)cc(C(=O)NCC(OC)OC)c2c1	-2.03%
COc1ccc(S(=O)(=O)Cc2ccc(C(=O)NCCCN3CCc4ccccc4C3)o2)cc1	-51.2%
CNc1nc(N)c([N+](=O)[O-])c(NCc2ccccc2)n1	-1.09%
O=C(c1cc2ccccc2o1)N1CCN(c2cccc(Cl)c2)CC1	-16.3%
O=C(CN1C(=O)c2ccccc2C1=O)NCc1ccncc1	-33.1%
Cc1ccc(-c2nnc(SCC(=O)N/N=C/c3ccccc3C(=O)O)n2C2CCCCC2)cc1	11.1%
Cc1ccc(Cn2nnnc2CN2CCC(c3nc4ccc(Cl)cc4[nH]3)CC2)cc1	5.01%
OC(COC(c1ccccc1)c1ccccc1)CN1CCCCC1 (stereo not shown)	-62.9%
COCCCN1C(=O)/C(=C\c2cccs2)C(C(=O)OC)=C1C	-31.9%
Cc1ccc(-c2[nH]ncc2CN2CCN(C(=O)c3cccs3)CC2)cc1C	-62.5%
CC(=O)Nc1ccc(C(=O)OC2CCOC2=O)cc1 (stereo not shown)	12.5%
CC(=O)Nc1ccc(N/C(N)=N/c2nc(C)cc(C)n2)cc1	14%
Cc1cc(-c2ccccc2)nc(N2CCN(c3ccccn3)CC2)n1	1.11%
O=c1cc(NC2CCCCCC2)[nH]c(=O)[nH]1	4.69%

SMILES	hERG current change (%, negative = inhibition) at 10uM
O=C(COC(=O)CCCc1c[nH]c2ccccc12)Nc1ccc2c(c1)OCO2	15.1%
O=C(CSc1nc2c(c(C(F)(F)F)n1)CCc1ccccc1-2)NCc1ccc(F)cc1	14.2%
O=C(c1sc2ccccc2c1Cl)N1CCN(c2ccccn2)CC1	-68.7%
O=C(NC1CCCCC1)N1CCC(n2c(=O)[nH]c3ccccc32)CC1	2.34%
CCOC(=O)N1CCC(N(CCCOC)C(=O)Nc2ccc(CC)cc2)CC1	-48.6%
O=C(/C=C/c1ccco1)Nc1ccc(Oc2ccc(Cl)cc2)cc1	16.1%
COc1ccc(CCNC(=S)Nc2ccc(S(=O)(=O)Nc3ncccn3)cc2)cc1OC	21.2%
Cc1ccc(C(OCC(O)CN2CCCCC2)c2ccccc2)cc1 (stereo not shown)	-86.6%
CC(Oc1ccc(F)cc1F)C(=O)NNC(=S)NCC1CCCO1 (stereo not shown)	9.12%
CNS(=O)(=O)c1cccc(C(=O)NCC2(N3CCOCC3)CCCCC2)c1	9.92%
O=C(CCSCCC(=O)NCc1ccco1)NCc1ccco1	6.38%
Cc1ccc(C(=O)N/C(=C/c2ccco2)C(=O)N2CCOCC2)cc1	-12.7%
Cc1cc(Cl)ccc1NC(=O)CN1CCN(C(=O)c2ccco2)CC1	-73.6%
COc1ccccc1N1C(=O)CC(N2CCN(c3ccc(F)cc3)CC2)C1=O (stereo not shown)	-1.99%
Cl.OCCNc1nc(Nc2ccccc2)nc2ccccc12	-35%
Cc1ccc2nc(-c3ccccc3)c(CN3CCN(c4ccccc4F)CC3)n2c1	1.85%
COc1ccc(N2CCN(c3nc(NCCO)nc(N4CCOCC4)n3)CC2)cc1	-1.07%
Fc1cccc(Nc2ncnc3c2cnn3-c2ccccc2)c1	12.1%
Cn1cc(-c2nnnn2-c2ccc(Cl)cc2)c(=O)c2ccccc21	-69.3%
